High-throughput results as filed in PubChem BioAssay.
NFkB transloc inh – blocks IL-1B driven NFkB nuclear translocation in HUVEC cells; HUVEC IL-1B NFkB p65 nuclear translocation imaging; 94,000 compounds, 0.43% hits; inhibition, % at 2 µM;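 active means inhibition above about 30% together with a positive call from visual inspection of the well image, limit read from the data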;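 further: nuclear over cytoplasmic p65 intensity ratio measured by imaging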
FAK inh – FAK (human) kinase inhibition. Q05397. biochemical FAK kinase activity assay. inhibition, %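 (tested at 7 µM)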. 97,000 compounds, 0.84% hits; in the data active means inhibition above about 19%
Target sequence (Q05397 whole entry, looked up): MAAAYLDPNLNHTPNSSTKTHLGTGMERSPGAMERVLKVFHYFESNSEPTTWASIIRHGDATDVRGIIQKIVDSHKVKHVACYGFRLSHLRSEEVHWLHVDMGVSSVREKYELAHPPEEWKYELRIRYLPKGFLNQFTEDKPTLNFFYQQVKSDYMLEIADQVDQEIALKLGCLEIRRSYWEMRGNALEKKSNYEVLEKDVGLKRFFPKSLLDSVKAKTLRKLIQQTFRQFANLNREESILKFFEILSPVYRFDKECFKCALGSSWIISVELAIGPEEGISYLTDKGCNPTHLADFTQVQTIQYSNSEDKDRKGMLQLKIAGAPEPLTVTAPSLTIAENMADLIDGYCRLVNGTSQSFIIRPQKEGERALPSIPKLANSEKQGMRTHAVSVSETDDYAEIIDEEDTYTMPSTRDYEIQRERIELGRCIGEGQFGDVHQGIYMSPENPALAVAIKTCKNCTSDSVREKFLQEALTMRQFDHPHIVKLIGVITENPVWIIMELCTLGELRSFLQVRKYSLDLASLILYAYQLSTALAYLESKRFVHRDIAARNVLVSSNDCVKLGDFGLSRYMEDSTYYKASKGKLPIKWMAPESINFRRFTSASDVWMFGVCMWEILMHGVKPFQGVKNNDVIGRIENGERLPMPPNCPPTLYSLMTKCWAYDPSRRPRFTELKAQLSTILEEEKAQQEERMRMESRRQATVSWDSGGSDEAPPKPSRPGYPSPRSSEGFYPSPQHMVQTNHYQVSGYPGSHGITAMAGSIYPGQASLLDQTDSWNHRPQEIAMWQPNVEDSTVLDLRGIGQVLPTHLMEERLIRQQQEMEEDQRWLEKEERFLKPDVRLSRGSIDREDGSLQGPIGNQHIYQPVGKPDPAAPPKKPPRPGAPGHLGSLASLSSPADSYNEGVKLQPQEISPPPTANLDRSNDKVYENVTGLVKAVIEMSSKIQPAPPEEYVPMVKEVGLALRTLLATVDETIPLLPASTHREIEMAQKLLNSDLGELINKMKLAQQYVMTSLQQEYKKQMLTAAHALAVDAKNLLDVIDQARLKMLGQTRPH
HUVEC tox IL1B – toxic to HUVEC cells under IL-1B stimulation; HUVEC cell count loss, Hoechst imaging, IL-1B stimulated; cell count reduction, % at 2 µM; 94,000 compounds, 0.41% hits; AID 845;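 active means cell count reduction more than 3 SD above the screen-wide mean, cut at about 70% in these data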
JNK3 blocker – JNK3 (human) kinase inhibition; purified JNK3 kinase activity, HTS; inhibition, % at 8 µM; 60,000 compounds, 0.61% hits; AID 746; in the data active means inhibition above about 17%
Pyk2 oligo antag – blocks oligomerization of human Pyk2 in cells; Q293 cells, Pyk2 FERM NanoBiT luminescence; stronger effect = lower value; z-score (the deposit names both 25 µM and 10 µM); 99,000 compounds, 0.83% hits;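 active means Z-score of -3 or lower, scaled per plate to the spread of control and sample wells; inactive means z-score above -3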;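 further: negative z-score means lost luminescence so less FERM oligomerization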
IL1B NFkB pot – enhances IL-1B driven NFkB nuclear translocation. 94,000 compounds, 0.3% hits. HUVEC IL-1B NFkB p65 nuclear translocation imaging. activation, % at 2 µM;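 active means activation above 40%, about the mean plus 3 SD, also judged a hit on visual image review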;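 further: percent activation is computed from the nuclear over cytoplasmic p65 intensity ratio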
Each line names hits and unclear results; the compound was inactive in the other large screens. Compounds with a hit are over-represented: about 2.4% of the library has one in this group of screens.

O=c1[nH]c(=O)n(-c2ccccc2)c2c1C(C(F)(F)F)(C(F)(F)F)N=C(CCC1CCCCC1)N2	Pyk2 oligo antag -3.6 (no result: NFkB transloc inh, FAK inh, HUVEC tox IL1B, JNK3 blocker, IL1B NFkB pot)
CCOc1ccc(NC(=O)CSc2nnc(C(C)C)n2CC)cc1	HUVEC tox IL1B 94.7, IL1B NFkB pot inconclusive (no result: JNK3 blocker)
O=C(Nc1ccc2c(c1)C(=O)N(c1ccccc1)C2=O)C1CCCO1 (centres undefined)	none (no result: JNK3 blocker)
O=C(Nc1ccc(O)cc1)c1ccc(C(=O)c2ccccc2)o1	Pyk2 oligo antag -3.2
CC(=NCCCn1ccnc1)C1=C(O)c2ccccc2C1=O	JNK3 blocker 29
COC(=O)C1=C(C)N=C2SC(C)C(=O)N2C1c1cccc(F)c1 (centres undefined)	Pyk2 oligo antag -3.6
CCCn1c(SCC#N)nc2c(c1=O)C1(CCCC1)Cc1ccccc1-2	HUVEC tox IL1B 93
CCOC(=O)c1nnn(-c2nonc2N)c1-c1ccccc1	IL1B NFkB pot 42
CCN(c1cccc(C)c1)S(=O)(=O)c1ccc2c3c(cccc13)C(=O)N2	Pyk2 oligo antag -3.13 (no result: JNK3 blocker)
O=C1NC(c2ccccc2)=C(c2nc3ccccc3s2)C(c2ccc(F)cc2)N1 (centres undefined)	Pyk2 oligo antag -3.2 (no result: JNK3 blocker)
Cc1c(NC(=O)CN2CCN(c3ccccc3)CC2)c(=O)n(-c2ccccc2)n1C	none (no result: JNK3 blocker)
CCC(C)N1C(=O)/C(=C/c2c(NCCCOC(C)C)nc3c(C)cccn3c2=O)SC1=S (centres undefined)	Pyk2 oligo antag -3.11 (no result: JNK3 blocker)
CCCSc1ccc2nc(NC(=O)OC)[nH]c2c1	none (no result: NFkB transloc inh, FAK inh, HUVEC tox IL1B, Pyk2 oligo antag, IL1B NFkB pot)
Cc1ccsc1/C=N/NC(=O)c1sccc1C	none (no result: JNK3 blocker)
COc1ccc(/C=N/NC(=O)c2cccc([N+](=O)[O-])c2)cc1OS(=O)(=O)c1ccccc1	none (no result: JNK3 blocker)
CCCCc1cc(O)c(CCCC)c(O)c1	Pyk2 oligo antag -3.7
O=C(Oc1ccccc1)c1cccc(COC(=O)c2cnccn2)c1	HUVEC tox IL1B 87
COc1ccc2c(c1)c1ncn(Cc3ccco3)c(=O)c1n2C	JNK3 blocker 19
Cc1ccn(CCSCC(=O)O)n1	HUVEC tox IL1B 86
O=C(O)C1CSC(c2ccccc2)N1C(=O)c1ccco1 (centres undefined)	none (no result: JNK3 blocker)
CCN(CC)c1nc(N)c2c(N)nc3c(c2c1C#N)CC(c1ccccc1)O3 (centres undefined)	none
COc1ccc(OC)c(C(c2nnnn2CCc2ccccc2)N2CCN(c3ccccc3)CC2)c1 (centres undefined)	none
CC(C)(C)NC(=O)C(=O)NNC(=O)C12CC3CC(CC(C3)C1)C2	none (no result: JNK3 blocker)
C(=C\c1cccc2ccccc12)/c1nnc(-c2cccs2)o1	none (no result: NFkB transloc inh, HUVEC tox IL1B, JNK3 blocker, IL1B NFkB pot)
O=c1oc2ccccc2cc1-c1nnc(NCc2ccco2)s1	none (no result: JNK3 blocker)
C#CCn1c(S(=O)(=O)Cc2ccc(OC)cc2)nc(-c2ccccc2)c1-c1ccccc1	Pyk2 oligo antag -3 (no result: JNK3 blocker)
CC1=CN2CC(O)CN=C2C=C1 (centres undefined)	none (no result: NFkB transloc inh, HUVEC tox IL1B, JNK3 blocker, IL1B NFkB pot)
COC(=O)c1ccccc1NC(=O)NCc1cccnc1	JNK3 blocker 24
Cc1nnc2ccc(N3CCC(C(N)=O)(N4CCCCC4)CC3)nn12	none (no result: NFkB transloc inh, FAK inh, HUVEC tox IL1B, Pyk2 oligo antag, IL1B NFkB pot)
CCCCn1c(SCc2cc(=O)[nH]c3ccccc23)nc2c1c(=O)n(C)c(=O)n2C	none (no result: NFkB transloc inh, FAK inh, HUVEC tox IL1B, Pyk2 oligo antag, IL1B NFkB pot)
O=C(CCNC(=O)c1ccc(Br)o1)NCc1ccccn1	none
COC(=O)c1oc2ccc(Br)cc2c1-n1cccc1	NFkB transloc inh 39.6
CCCCc1c(C)c2ccc(OC)c(/C(C)=N\O)c2oc1=O	none
CCC1S/C(=C(\C#N)C(N)=O)N(c2ccc(F)cc2)C1=O (centres undefined)	JNK3 blocker 31
Cc1nnc(SCCCn2c(N3CCN(c4ccccc4)CC3)nc3c2c(=O)[nH]c(=O)n3C)s1	IL1B NFkB pot inconclusive
CC1(c2ccc3c(c2)OCO3)NC(=O)N(CC(=O)Nc2ccc(N3CCOCC3)cc2)C1=O (centres undefined)	none
CCc1nnc(NS(=O)(=O)c2ccc(N/C=C\C(=O)c3ccc(C)cc3)cc2)s1	none (no result: JNK3 blocker)
O=C(c1cccs1)N1CCN(c2ccc(F)cc2)CC1	none (no result: JNK3 blocker)
CCOC(=O)/C(C#N)=C1/SC(CCO)C(=O)N1c1ccccc1 (centres undefined)	FAK inh 23
O=c1[nH]c(=O)n(Cc2ccco2)c2c1C(C(F)(F)F)(C(F)(F)F)N=C(CCC1CCCCC1)N2	Pyk2 oligo antag -4.1 (no result: JNK3 blocker)
Cc1nc2c(cnn2-c2ccc(Cl)cc2)c(=O)n1-c1ccc2c(c1)OCCO2	none (no result: NFkB transloc inh, FAK inh, HUVEC tox IL1B, Pyk2 oligo antag, IL1B NFkB pot)
Cc1ccc(Oc2ccc(-c3nc(N)nc(N)n3)cc2)cc1	NFkB transloc inh 97, HUVEC tox IL1B 86
N#Cc1c(N)nc2c(c1-c1ccco1)CCCCC2	JNK3 blocker 32
CCOC(=O)c1ccc(Nc2cc(C)nc(N3CCOCC3)n2)cc1	Pyk2 oligo antag -3.2
CC(C)(C)c1ccc(CN2C3=NCCCN3c3ccccc32)cc1	HUVEC tox IL1B 75 (no result: JNK3 blocker)
CC(=O)NCCn1c(SCC(=O)NCCC(C)C)nc2ccccc2c1=O	NFkB transloc inh 99 (no result: JNK3 blocker)
COc1ccccc1NS(=O)(=O)c1cc([N+](=O)[O-])ccc1N/N=C/c1c(C)[nH]c2ccccc12	Pyk2 oligo antag -3.1 (no result: JNK3 blocker)
Cc1ccc(C2=NN(C(=S)Nc3ccccc3)C(c3ccco3)C2)cc1 (centres undefined)	none (no result: JNK3 blocker)
CCCCc1c(O)c2ccccc2[nH]c1=O	none
CC(=O)N1C(C(=O)O)CSC1c1cccc(C)c1 (centres undefined)	NFkB transloc inh 36 (no result: JNK3 blocker)
N#C/C(=C(\O)c1ccco1)c1ccccn1	JNK3 blocker 19
COc1ccc(/C=N/NS(=O)(=O)c2ccccc2)cc1OS(=O)(=O)c1ccc(C)cc1	none (no result: JNK3 blocker)
COCCn1nnnc1C(c1ccc2ncccc2c1)N1CCN(c2ccccc2F)CC1 (centres undefined)	none
O=C1c2ccccc2CN1CCNS(=O)(=O)c1ccc(Cl)cc1	NFkB transloc inh 98, HUVEC tox IL1B 92
Cc1cccc(NC(=O)c2sccc2-n2cccc2)c1C	none (no result: NFkB transloc inh, HUVEC tox IL1B, JNK3 blocker, IL1B NFkB pot)
CCC(COC(=O)Nc1cccc(C)c1C)NC(=O)OCC(C)C (centres undefined)	NFkB transloc inh 30.7
COc1cccc2c(=O)c(C(=O)NCc3cccs3)c[nH]c12	JNK3 blocker 37
NS(=O)(=O)c1ccc(CNC(=O)/C=C/c2c(Cl)cccc2Cl)cc1	none (no result: JNK3 blocker, Pyk2 oligo antag)
O=C1[C@@H]2Cc3ccccc3CN2C(=O)N1c1cccc(F)c1	none
COc1ccccc1NS(=O)(=O)c1ccc(NC(=O)c2nc3nc(C)cc(C(F)F)n3n2)cc1	none (no result: JNK3 blocker)
COc1ccc(NC(=O)/C(Cl)=C(/Cl)S(=O)Cc2ccccc2)cn1 (centres undefined)	NFkB transloc inh 65 (no result: JNK3 blocker)
O=C(c1cc(=O)[nH]c2ccccc12)N1CCN(S(=O)(=O)c2ccc3ccccc3c2)CC1	Pyk2 oligo antag -3.26 (no result: NFkB transloc inh, HUVEC tox IL1B, JNK3 blocker, IL1B NFkB pot)
O/N=C/c1cc(Br)ccc1OCc1ccccc1F	FAK inh 20 (no result: JNK3 blocker)
COC(=O)/C=c1/sc2nc3ccccc3n2c1=O	none
Cc1onc(-c2ccccc2Cl)c1C(=O)N1C=CC(C(F)(F)Cl)=NCC1	none (no result: JNK3 blocker)
Cc1ccc(CCN2CC(C(=O)NCCCN3CCCCCC3)CC2=O)cc1 (centres undefined)	none
CCN1CCN(C(=O)c2ccc(NS(=O)(=O)c3ccccc3)cc2)CC1	none (no result: NFkB transloc inh, HUVEC tox IL1B, IL1B NFkB pot)
CCN(C(=O)c1cc2cccc(OC)c2oc1=O)C1CCCCC1	none (no result: JNK3 blocker)
